# Test results as given in PubChem BioAssay (NCI).
# About 83,000 compounds went through this panel and 20% of them were active in at least one assay; those are over-represented in the sample as a whole.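 Cells were grown in 96-well plates and exposed to the test compound at a single concentration for 48 hours; results are reported as percent growth, with values below 10 considered active.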 Unmarked numbers belong to inactive results. The source made the active and inactive calls.
# Experiments:
# Test in all cases: NCI-60 one-dose screen, 48 h (100 = growth as untreated, 0 = no growth, -100 = all killed)
# EKVX NSCLC = conditions: 10 µM unless noted
# SN12C renal = conditions: 10 µM unless noted
# UO-31 renal = conditions: 10 µM unless noted
# TK-10 renal = conditions: 10 µM unless noted
# ACHN renal = conditions: 10 µM unless noted
# CAKI-1 renal = conditions: 10 µM unless noted
# A498 renal = conditions: 10 µM unless noted
# CCRF-CEM leukemia = conditions: 10 µM unless noted
# MOLT-4 leukemia = conditions: 10 µM unless noted
# SR leukemia = conditions: 10 µM unless noted
# RPMI-8226 leukemia = conditions: 10 µM unless noted
# OVCAR-8 ovarian = conditions: 10 µM unless noted
# OVCAR-5 ovarian = conditions: 10 µM unless noted
# SK-OV-3 ovarian = conditions: 10 µM unless noted
# IGROV1 ovarian = conditions: 10 µM unless noted
# OVCAR-3 ovarian = conditions: 10 µM unless noted
# HS 578T breast = conditions: 10 µM unless noted
# NCI/ADR-RES ovarian = conditions: 10 µM unless noted
# OVCAR-4 ovarian = conditions: 10 µM
SMILES,growth (EKVX NSCLC),growth (SN12C renal),growth (UO-31 renal),growth (TK-10 renal),growth (ACHN renal),growth (CAKI-1 renal),growth (A498 renal),growth (CCRF-CEM leukemia),growth (MOLT-4 leukemia),growth (SR leukemia),growth (RPMI-8226 leukemia),growth (OVCAR-8 ovarian),growth (OVCAR-5 ovarian),growth (SK-OV-3 ovarian),growth (IGROV1 ovarian),growth (OVCAR-3 ovarian),growth (HS 578T breast),growth (NCI/ADR-RES ovarian),growth (OVCAR-4 ovarian)
CCOC(=O)c1nc2c3ccccc3ccn2c1C(=O)OC,80.2%,96.9%,91.7%,81.1%,94%,97.2%,64%,88.2%,84.5%,130%,86.9%,100%,89.5%,94%,94.3%,106%,105%,102%,–
O=c1[nH]c(CN2CCN(c3cccc(Cl)c3)CC2)nc2cc(Cl)ccc12,105%,89.3%,9.86% (active),106%,97.5%,99.4%,114%,105%,120%,89.7%,34.7%,46.2%,85.3%,82.1%,–,100%,99%,86.4%,104%
O=C(CSc1nc2ccc([N+](=O)[O-])cc2[nH]1)Nc1cccc(Cl)c1,16.7%,6.25% (active),9.96% (active),37.8%,22.5%,17.6%,5.48% (active),16.4%,7.99% (active),12.7%,-19.6% (active),18.7%,61.4%,29.4%,37.9%,19%,38.3%,25.4%,2.46% (active)
COc1ccc2nc3ccccc3c(NCCNCCO)c2c1,-7.03% (active),1.83% (active),-7.42% (active),-12.7% (active),-27.4% (active),6.25% (active),-60.4% (active),10.9%,10.1%,-11.1% (active),2.45% (active),5.82% (active),-4.97% (active),16.5%,–,-41.6% (active),-25.4% (active),68.7%,-10.4% (active)
Cn1cc(-c2nnc(-c3cn(C)c4ncccc34)o2)c2ccccc21,49.9%,28.4%,18%,69.9%,36%,30.9%,-20.3% (active),49.8%,18.3%,19.1%,31.3%,49.8%,55.5%,–,28%,-12% (active),–,11.9%,36.5%
CCOc1cc(NC(=O)c2ccccc2)c(OCC)cc1N,113%,113%,102%,112%,118%,102%,113%,107%,101%,110%,113%,113%,113%,114%,84.8%,108%,100%,111%,–
CC1(C)C(=O)/C(=C\c2cccnc2)C[C@]2(C)[C@H]3CC[C@@H]4[C@H]5[C@H](C(=O)/C=C/c6cccnc6)CC[C@]5(C(=O)O)CC[C@@]4(C)[C@]3(C)CC[C@@H]12,-73% [100 µM] (active),-29.4% [100 µM] (active),-32.9% [100 µM] (active),-89.5% [100 µM] (active),-71.1% [100 µM] (active),-66% [100 µM] (active),-77.5% [100 µM] (active),-6.59% [100 µM] (active),4.49% [100 µM] (active),25.8% [100 µM],-27% [100 µM] (active),0.147% [100 µM] (active),-49% [100 µM] (active),-68.5% [100 µM] (active),-34.3% [100 µM] (active),-75.4% [100 µM] (active),-0.172% [100 µM] (active),-1.33% [100 µM] (active),–
O=C1Cc2c(sc3c(F)cccc23)C(c2ccccc2[N+](=O)[O-])N1 (centres undefined),85.2%,99.1%,69.6%,142%,101%,75.1%,115%,110%,106%,99.4%,95.4%,107%,108%,93.1%,63.5%,97.9%,–,106%,93%
COc1ccc(C2CC(c3cc(OC)c(OC)c(OC)c3)=NN2C(C)=O)cc1OCC(=O)Nc1nc2ccc(C(F)(F)F)cc2s1 (centres undefined),83.4%,63%,39.5%,57.1%,40.4%,57.9%,54.1%,72.5%,60%,63.4%,42%,62.3%,117%,97%,–,67.1%,26.4%,63%,69.5%
Cc1ccc(NC(=O)N[C@@H](Cc2cc(F)cc(F)c2)C(=O)N[C@@H]2C(=O)N3CCC[C@H]3C(=O)N3CCOC[C@H]3C(=O)N[C@@H](C)C(=O)N3C[C@H](C)C[C@H]3C(=O)O[C@H]2C)cc1,30.6%,18.4%,28.4%,60.7%,29.7%,16.5%,-3.1% (active),58.3%,41%,32%,23%,19.8%,38%,–,47.2%,18.9%,41.9%,91.5%,12.8%
CC1=CC[C@@H]2C(C)(C)[C@@H](O)CC[C@@]2(C)[C@@H]1COc1ccc2ccc(=O)oc2c1,72.4%,32.5%,2.21% (active),82.3%,48.6%,36.5%,83.2%,41.7%,37.3%,71.5%,19.8%,30.5%,98%,–,–,41.2%,44.2%,17.5%,31%
NC(=O)c1c(NC(=O)COC(=O)Cc2ccccc2F)sc2c1CCC2,101%,109%,72.6%,124%,109%,99%,117%,108%,86.6%,125%,130%,39.4%,111%,104%,–,112%,–,110%,–
O=C(Nc1cccnc1)c1ccc2ccc3ccc(C(=O)Nc4cccnc4)nc3c2n1,54.4%,32.4%,36.3%,37.1%,23.3%,10.7%,-39.1% (active),28.5%,32.1%,42.6%,18.7%,22.6%,36.9%,47.6%,15.4%,23.3%,46.4%,79.8%,–
C=C(C)[C@@H]1CC[C@]2(c3ncc(C)o3)CC[C@]3(C)[C@H](CC[C@@H]4[C@@](C)(CCC#N)[C@H](C(=C)C)CC[C@]43C)[C@@H]12,-79.1% [100 µM] (active),-91.5% [100 µM] (active),-94.4% [100 µM] (active),-90.6% [100 µM] (active),-97.8% [100 µM] (active),-96.4% [100 µM] (active),-93.4% [100 µM] (active),-11.1% [100 µM] (active),-35.4% [100 µM] (active),14.9% [100 µM],-41% [100 µM] (active),-78.1% [100 µM] (active),-97.2% [100 µM] (active),-88.4% [100 µM] (active),-87.6% [100 µM] (active),-80.4% [100 µM] (active),-28% [100 µM] (active),-82.9% [100 µM] (active),–
